Values joined by “and” are separate entries in the source; they are usually repeats but may differ in a detail not shown here. Equal values may be shown once. About 2,000 (36%) of roughly 5,500 compounds were called active. Inconclusive results (about 18%) are left out. Rule as the data show it: active = normalized growth mostly below about 0.91 (no sharp cut-off); inconclusive = no clear call, values can overlap the other calls; inactive = mostly above about 0.92. The list shows a part of the results.
Test: chemical genetic growth profiling, strain panel (AID 1159580);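 also: tested at 20 µM; growth read once vehicle control cultures reached saturation at 30 °C; 1 = growth at the plate median or of vehicle wells; lower values mean less growth of the strain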
Conditions: S. cerevisiae deletion strains, growth OD

Measured: normalized growth

NCC(=O)CCC(=O)O
inactive: locus YAL013W, strain DEP1, hits give low values 1.01 | locus YAL021C, strain ccr4, hits give low values 1 | locus YAL026C, strain drs2, hits give low values 1.01 | locus YAL030W, strain snc1, hits give low values 0.99 | locus YBL061C, strain skt5, hits give low values 0.979 | locus YBR009C, strain hhf1, hits give low values 1.03 | locus YBR021W, strain FUR4, hits give low values 1.04 | locus YBR023C, strain chs3, hits give low values 0.995 | locus YBR171W, strain sec66, hits give low values 0.962 | locus YBR229C, strain ROT2, hits give low values 1.02 | locus YBR231C, strain swc5, hits give low values 0.968 | locus YBR279W, strain paf1, hits give low values 0.997 | locus YCL011C, strain gbp2, hits give low values 1 | locus YCL016C, strain dcc1, hits give low values 0.998 | locus YCL029C, strain bik1, hits give low values 0.995 | locus YCL061C, strain MRC1, hits give low values 0.983 | locus YCL069W, strain vba3, hits give low values 0.989 | locus YCR088W, strain abp1, hits give low values 0.987 | locus YDL005C, strain med2, hits give low values 0.96 | locus YDL035C, strain GPR1, hits give low values 1.02 | locus YDL040C, strain nat1, hits give low values 0.979 | locus YDL074C, strain BRE1, hits give low values 1.02 | locus YDL101C, strain DUN1, hits give low values 1.01 | locus YDL134C, strain PPH21, hits give low values 1.01 | locus YDL185W, strain tfp1, hits give low values 0.994 | locus YDL192W, strain arf1, hits give low values 0.992 | locus YDR001C, strain nth1, hits give low values 0.997 | locus YDR069C, strain doa4, hits give low values 0.979 | locus YDR101C, strain arx1, hits give low values 0.988 | locus YDR137W, strain rgp1, hits give low values 0.979 | locus YDR150W, strain NUM1, hits give low values 1.02 | locus YDR159W, strain sac3, hits give low values 1 | locus YDR162C, strain NBP2, hits give low values 1.01 | locus YDR195W, strain ref2 0.945 | locus YDR297W, strain sur2, hits give low values 0.99 | locus YDR318W, strain mcm21, hits give low values 0.978 | locus YDR334W, strain swr1, hits give low values 0.984 | locus YDR335W, strain msn5, hits give low values 0.995 | locus YDR388W, hits give low values 0.986 | locus YDR392W, strain spt3, hits give low values 1.05 | locus YDR502C, strain sam2, hits give low values 0.995 | locus YEL003W, strain gim4, hits give low values 0.992 | locus YEL037C, strain rad23, hits give low values 0.979 | locus YEL061C, strain CIN8 (second series), hits give low values 0.99 | locus YEL061C, strain CIN8, hits give low values 1.01 | locus YER015W, strain faa2, hits give low values 0.996 | locus YER016W, strain bim1, hits give low values 1.01 | locus YER110C, hits give low values 0.991 | locus YER111C, strain swi4, hits give low values 0.972 | locus YER155C, strain BEM2 (second series), hits give low values 0.955 | locus YER155C, strain BEM2, hits give low values 1.01 | locus YER167W, strain BCK2, hits give low values 1.01 | locus YFR010W, strain ubp6, hits give low values 0.973 | locus YGL078C, strain dbp3, hits give low values 0.99 | locus YGL086W, strain mad1, hits give low values 1 | locus YGL167C, strain pmr1, hits give low values 0.974 | locus YGL173C, strain kem1, hits give low values 0.971 | locus YGL227W, strain vid30, hits give low values 0.988 | locus YGL240W, strain doc1, hits give low values 0.965 | locus YGL248W, strain PDE1, hits give low values 1.01 | locus YGL253W, strain hxk2, hits give low values 1.01 | locus YGR078C, strain PAC10, hits give low values 1.02 | locus YGR135W, strain pre9, hits give low values 0.982 | locus YGR229C, strain SMI1, hits give low values 1.02 | locus YGR252W, strain gcn5, hits give low values 0.975 | locus YHR013C, strain ard1, hits give low values 0.964 | locus YHR027C, strain rpn1, hits give low values 1 | locus YHR030C, strain SLT2, hits give low values 1.01 and 1.03 | locus YHR079C, strain IRE1 (second series), hits give low values 0.982 | locus YHR079C, strain IRE1, hits give low values 1.03 | locus YHR094C, strain hxt1, hits give low values 0.99 | locus YHR129C, strain ARP1, hits give low values 1.01 | locus YHR142W, strain chs7, hits give low values 0.981 | locus YHR200W, strain rpn10, hits give low values 0.99 | locus YIL066C, strain RNR3, hits give low values 1.02 | locus YIL073C, strain SPO22, hits give low values 1.01 | locus YIL125W, strain kgd1, hits give low values 0.997 | locus YIR030C, strain dcg1, hits give low values 0.994 | locus YJL092W, strain hpr5, hits give low values 0.969 | locus YJL095W, strain BCK1 (second series), hits give low values 0.984 | locus YJL095W, strain BCK1, hits give low values 1.01 and 1.03 | locus YJL115W, strain asf1, hits give low values 0.967 | locus YJL129C, strain trk1, hits give low values 0.98 | locus YJL134W, strain LCB3, hits give low values 1.01 | locus YJL154C, strain vps35, hits give low values 0.979 | locus YJL164C, strain tpk1, hits give low values 1 | locus YJL166W, strain qcr8, hits give low values 0.924 | locus YJL168C, strain set2, hits give low values 0.984 | locus YJL187C, strain SWE1 (second series), hits give low values 1.01 | locus YJL187C, strain SWE1, hits give low values 0.982 | locus YJR043C, strain POL32, hits give low values 1.01 | locus YJR066W, strain TOR1, hits give low values 0.986

From PubChem BioAssay AID1159580 (chemical genetic matrix, 2015)
